Assay outcomes deposited in PubChem BioAssay by National Center for Advancing Translational Sciences (NCATS).
NPC1 prom act – activates the NPC1 promoter. Huh7 NPC1 promoter luciferase reporter, 24 h. Potency, µM (highest dose often 9.22 µM), for inactives: at the highest dose activation, actives largely listed as activators. actives 2.4% (n = 320,000). AID 485313; further: % of control where 0% means no effect; nearly all actives have a fitted effect of over 60% in size
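Stably transfected Huh7 (NPC1 promoter→luciferase), 1500 cells/well in Opti-MEM + 10% FBS, 2 h settle, then compound 24 h at 37 °C. Luminescence after 10 min with Amplite reagent.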
SMN2 splice up – SMN2 splice variant enhancement; Potency, µM (series often up to 46.1 µM), for the others: top-dose activity change, positive = activation, most hits filed as activators; HEK293 SMN2-luciferase splicing reporter, luminescence, 30-36 h; actives 2.8% (n = 210,000); further: % of control where 0% means no effect; nearly all actives have a fitted effect of over 55% in size
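qHTS luciferase splicing reporter: luminescence rises when SMN2 exon 7 is included in transfected HEK293 cells. Compound exposure lasted 30-36 h at 37C, with 4.5 mM final sodium butyrate as control, followed by a ONE-Glo read.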
FLuc counter – inhibits or activates purified firefly luciferase, miR-21 counter-screen | purified FLuc, Km substrates, luminescence inhibition | Potency, µM (doses to about 57.5 µM), for the others: at the top dose activity change, negative = inhibition, usual class: inhibitors | actives 6.9% (n = 360,000) | AID 588342;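 further: plate controls were vehicle for no effect and reference inhibitor for full effect; nearly all actives have a fitted effect of over 55% in size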
Target sequence (P08659 whole entry, looked up): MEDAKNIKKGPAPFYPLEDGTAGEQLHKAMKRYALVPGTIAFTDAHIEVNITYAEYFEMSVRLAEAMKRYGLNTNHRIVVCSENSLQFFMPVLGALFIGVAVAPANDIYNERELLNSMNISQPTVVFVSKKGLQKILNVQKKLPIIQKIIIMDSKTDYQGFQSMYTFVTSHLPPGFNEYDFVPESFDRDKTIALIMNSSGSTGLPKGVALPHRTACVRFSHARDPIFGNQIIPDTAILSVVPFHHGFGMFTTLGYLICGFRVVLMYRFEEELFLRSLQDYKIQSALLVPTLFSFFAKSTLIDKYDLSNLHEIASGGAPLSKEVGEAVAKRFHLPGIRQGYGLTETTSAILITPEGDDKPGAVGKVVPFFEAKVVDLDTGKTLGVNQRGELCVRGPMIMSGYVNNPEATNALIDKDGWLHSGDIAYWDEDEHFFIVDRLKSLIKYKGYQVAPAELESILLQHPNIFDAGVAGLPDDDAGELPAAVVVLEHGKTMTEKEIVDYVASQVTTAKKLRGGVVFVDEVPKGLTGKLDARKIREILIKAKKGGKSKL
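Biochemical qHTS of compounds, final roughly 60 µM downward over six points, against 10 nM purified firefly luciferase using Km concentrations of substrates (10 uM D-luciferin, 10 uM ATP) in Tris acetate pH 7.5 buffer; luminescence output.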
Luc counter – Kinase-Glo luciferase inhibition (counter-screen). Potency, µM (titrated, usually from 38.3 µM), without a hit: at the highest dose activity change, negative = inhibition, most hits filed as inhibitors. Kinase-Glo luciferase, ATP luminescence, 8 min. actives 0.28% (n = 200,000); further: on the % scale 0 is the no-effect control and ±100 the full control effect; nearly all actives have a fitted effect of over 60% in size
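Compound is pinned into ATP-containing buffer (10 uM ATP, imidazole pH 7.2, 7 mM MgCl2). Kinase-Glo luciferase reagent is then added. Light output is recorded following an 8-min room-temperature incubation.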
ELG1 genotox – inducers of genotoxicity in HEK293T ELG1-luciferase cells | HEK293T ELG1-luciferase reporter, luminescence, 16 h | Potency, µM (top dose mostly 46 µM), without a hit: top-dose activity change, positive = activation, most hits filed as activators | actives 1.3% (n = 330,000); further: % of control where 0% means no effect; nearly all actives have a fitted effect of over 60% in size
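Quantitative HTS format in 1536-well plates. HEK293T ELG1-luciferase reporter cells receive test compound and are incubated 16 hr at 37 °C, 5% CO2; ONE-Glo added, 30 min room temperature, then luminescence read.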
Rab9 prom act – Rab9 promoter activation | Huh7 Rab9 promoter-luciferase reporter, luminescence, 24 h | actives 2.8% (n = 320,000) | AID 485297 | Potency, µM (series often up to 9.22 µM), without a hit: at the top dose activation, negative = inhibition, hits mostly activators; further: % of control where 0% means no effect; nearly all actives have a fitted effect of over 60% in size
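Huh7 cells stably carrying Rab9 promoter–luciferase reporter, plated 1500 cells/well, compound added after 2 h and incubated 24 h at 37 °C; luciferase luminescence then read after 10 min with detection reagent.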
The depositor's hits bear a star; ? = inconclusive; · = not tested or not shown; [ ] = remark or other dose. Most compounds without a hit are left out; they make up all but 7.3% or so of the library. The call rests on the fitted dose curve; in most records, active means well fitted curve in the direction sought with a large enough effect; inconclusive means small, poorly fitted or top-dose-only effect, or another doubt; inactive means no such curve, though single readings can be large; an effect the other way counts as inactive or inconclusive. Potency means the concentration at half of the fitted maximal effect.

SMILES	NPC1 prom act	SMN2 splice up	FLuc counter	Luc counter	ELG1 genotox	Rab9 prom act
Cc1cccc(/C=C2\CCC(C3CCCC3)C2=O)c1 (configuration not stated)	24%	-6%	4.8µM*	1%	?	21%
Cc1c(C(=O)Nc2ccc(Nc3ccccc3)cc2)cccc1[N+](=O)[O-]	-10%	·	-3%	·	-9%	-3%
COc1ccc(N(Cc2nnc3n2CCCCC3)C(=O)Nc2cccc(C)c2)cc1Cl	·	·	1%	·	·	·
O=Cc1ccc(OCc2cccc(C(F)(F)F)c2)cc1O	1%	24%	?	-3%	0%	6%
Cc1cc(C)c2c(-n3cccc3)c(C(=O)NCCc3ccccc3)sc2n1	·	·	-2%	·	·	·
COc1ccc(NS(=O)(=O)c2cccc(NC(=O)CNC(C)=O)c2)cc1	2%	·	-1%	·	0%	-5%
CSc1ccc(CNc2ccc(Cl)cc2)cc1	24%	15%	15µM*	-3%	27%	?
CSc1cccc(NC(=O)C2CCN(S(=O)(=O)c3ccc4c(c3)CCCN4C(=O)C3CCC3)CC2)c1	·	·	-8%	·	·	·
O=C(c1cc(-c2ccc(Cl)c(Cl)c2)on1)N1CCN(c2ccccc2)CC1	-6%	-2%	?	13%	8%	1%
CCOC(=O)c1oc2c(c1C)/C(=N/O)CCC2	?	22µM*	?	11µM*	?	26%
CCN1CCC(N(Cc2cccc(OC)c2)C(=O)Nc2cccc(C)c2C)CC1	·	·	-3%	·	·	·
CC(=O)c1cnc(Nc2ccccc2)s1	3%	2%	-18%	5%	11%	5%
O=C(Nc1ccc(C(=O)Nc2ccc(C(=O)Nc3ccc(S(=O)(=O)O)c4cc(S(=O)(=O)O)cc(S(=O)(=O)O)c34)cc2)cc1)Nc1ccc(C(=O)Nc2ccc(C(=O)Nc3ccc(S(=O)(=O)O)c4cc(S(=O)(=O)O)cc(S(=O)(=O)O)c34)cc2)cc1	·	10%	·	4%	·	·
COc1cccc2cc(C(=O)c3ccccc3)oc12	?	?	9.5µM*	-24%	?	3.5µM*
Cc1cccc(C(=O)Nc2sc3c(c2C(=O)O)CCCC3)c1	23%	15%	15µM*	·	0%	28%
Cc1cc(C)nc(N/N=C/c2sccc2C)n1	9%	?	?	-27%	13%	4%
O=C(CCC1CCCC1)N1CCN(C(=O)c2cccnc2)CC1	5%	4%	0%	-2%	0%	1%
O=C(O)[C@@H]1[C@@H](C(=O)Nc2ccccc2)[C@@H]2C=C[C@@H]1O2	·	-10%[9.22 µM]	·	-4%[7.66 µM]	·	·
COc1ccc(-n2ncc3c(NCC(C)C)ncnc32)cc1	0.4µM*	2µM*	1.1µM*	1%	?	0.35µM*
O=C(Nc1ccc(Br)c(C(F)(F)F)c1)c1ccccc1	-4%	-13%	19µM*	2%	2%	-1%
CCOc1ccc(C(=O)N2CCc3ccccc32)cc1	3.5µM*	·	15µM*	·	?	0.89µM*
Cc1ccc(C(=O)NCC(=O)Nc2cc(C)ccn2)cc1	5%	·	27µM*	·	?	11%
COc1ccc(OCc2nc(-c3ccc(OC)c(OC)c3)no2)cc1	·	-14%	-16%	·	·	·
CC(C)(C)c1csc(NC(=O)C2=COCCO2)n1	3.2µM*	·	9.5µM*	·	?	2.5µM*
CN(C(=O)CSc1nc2ccc(NC(=O)c3cccs3)cc2s1)c1ccccc1	·	·	-16%	·	·	·
O=C(CSc1ccccc1)N1CCc2ccccc21	3.5µM*	18µM*	6.7µM*	-8%	?	3.5µM*
O=[N+]([O-])c1ccc(Cl)cc1Cl	·	4%	·	·	·	·
COC(=O)c1cccc(NC(=O)Nc2ccc(Cl)c(Cl)c2)c1	?	-27%	15µM*	-3%	1%	3.5µM*
CCc1ccc(NC(=O)C(CC)n2c(=O)c(C(F)(F)F)nc3ccccc32)cc1 (configuration not stated)	·	·	0%	·	·	·
